# PTAP TSG101 blk: blocks PTAP/TSG101 interaction to inhibit HIV-1 budding; Q99816; Fluorescence polarization, FITC-PTAP peptide / Tsg101 binding; Potency, µM (doses to about 115 µM), for inactives: at the highest dose activity change, negative = inhibition, most hits filed as inhibitors; 340,000 tested, under 10 active; AID 493005; active = well fitted inhibition curve with a large enough effect in the main read-out, with a control signal flat, not every such curve was filed as active; inconclusive = small, poorly fitted or top-dose-only effect, or effect the other way, or a change in a side signal; inactive = no such curve, though single readings can be large or run the other way; also: potency is read from the fitted curve at half-maximal effect; % of control where 0% means no effect
#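 Steps: Tsg101 binding domain dispensed (10 uM final), compounds pinned in DMSO, FITC-labeled PTAP-motif peptide added (50 nM final); after 20 min binding at room temperature, polarization measured.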
# IMPase Li cell: IMPase inhibition in cells with lithium potentiation. Potency, µM (titrated, usually from 59.4 µM), without a hit: top-dose activity, negative = IMPase inhibition, actives largely listed as inhibitors. 0.35% of 210,000 active. AID 1457. CHO-M1 cells, IP1 TR-FRET (IP-One), carbachol + lithium;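 also: IP1 builds up when IMPase is blocked and the TR-FRET signal falls; potency is read from the fitted curve at half-maximal effect; plate controls were basal vehicle for no effect and high inhibitor control for full effect; nearly all actives have a fitted effect of over 50% in size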
#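 CHO-M1, 2000 cells/well, 16–30 h culture; cpd + low Li+, 30 min 37C; lysis with d2-IP1/Eu-anti-IP1 Ab, 10 min RT; TR-FRET 665/620 ratio and 620 channel; AC50 via Hill.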
# CBFb RUNX1 block: inhibitors of human CBF-beta and RUNX1 interaction. Q01196+Q13951. AlphaScreen CBFb-His/RUNX1-biotin binding, biochemical. Potency, µM (series often up to 59.8 µM), without a hit: at the highest dose activity, negative = inhibition, actives largely listed as inhibitors. 230,000 tested, under 10 active. AID 1477; also: % of control where 0% means no effect
# Target sequence (Q01196 whole entry, looked up): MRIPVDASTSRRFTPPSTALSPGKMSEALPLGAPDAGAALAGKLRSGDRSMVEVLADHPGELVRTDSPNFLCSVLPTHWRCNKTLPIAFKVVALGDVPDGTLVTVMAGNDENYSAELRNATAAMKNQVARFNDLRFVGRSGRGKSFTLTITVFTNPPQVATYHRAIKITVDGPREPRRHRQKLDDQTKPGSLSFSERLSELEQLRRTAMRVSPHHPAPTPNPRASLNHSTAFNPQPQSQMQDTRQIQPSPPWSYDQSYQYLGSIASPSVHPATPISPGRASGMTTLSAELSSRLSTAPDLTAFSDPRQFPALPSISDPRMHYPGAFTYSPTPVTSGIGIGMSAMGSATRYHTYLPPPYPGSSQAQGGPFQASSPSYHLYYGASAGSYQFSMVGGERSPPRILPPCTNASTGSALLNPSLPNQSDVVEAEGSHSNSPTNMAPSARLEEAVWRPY
# Target sequence (Q13951 whole entry, looked up): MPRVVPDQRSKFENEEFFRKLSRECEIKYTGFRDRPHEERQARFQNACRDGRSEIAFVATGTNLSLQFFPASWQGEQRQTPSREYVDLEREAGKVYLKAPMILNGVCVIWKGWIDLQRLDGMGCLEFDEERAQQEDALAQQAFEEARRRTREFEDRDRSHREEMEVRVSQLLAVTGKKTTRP
#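 Compounds were screened at multiple concentrations against a preformed CBF-beta(His)/RUNX1(biotin) complex (30 nM of each) for 15 min at room temperature, followed by 90 min with nickel and streptavidin beads and AlphaScreen reading.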
# AT treatment: candidate therapy for ataxia-telangiectasia. F2112 A-T fibroblasts, KAP-1 phosphorylation AlphaLISA; neocarzinostatin DNA damage 30 min before lysis. Potency, µM (doses to about 57.5 µM), inactives show at the top dose activation, hits mostly activators. 0.19% of 320,000 active; also: potency is read from the fitted curve at half-maximal effect; % of control where 0% means no effect; nearly all actives have a fitted effect of over 45% in size
#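 hTERT-immortalized A-T patient fibroblasts (F2112), 500 cells/well in OPTI-MEM, 1% FBS, got compounds for 60 min, then NCS for 30 min at 37C. Lysates were then assayed for phospho-KAP-1 by AlphaLISA (anti-pKAP1 donor, anti-KAP1 acceptor beads), 6 hr at 25C.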
# The depositor's hits bear a star; u = inconclusive; x = not tested or not shown; ! = repeats disagree; [ ] = another dose, or the depositor's remark. The list is not random: actives were taken first. Their share in the collection is about 0.37%. Unless noted, calls follow the shape of the dose curve; as a rule, active = well fitted curve in the direction sought with a large enough effect; inconclusive = small, poorly fitted or top-dose-only effect, or another doubt; inactive = no such curve, though single readings can be large; an effect the other way counts as inactive or inconclusive.
SMILES,PTAP TSG101 blk,IMPase Li cell,CBFb RUNX1 block,AT treatment
CC1=C(C(=O)Nc2ccccn2)C(c2ccc3c(c2)OCO3)C2=C(CC(C)(C)CC2=O)N1 (stereo unspecified),0%,-1%,-8%,8%
CNC(=O)NC(=O)CSc1nc(-c2cccs2)c(C#N)c(=O)[nH]1,-1%,5µM*,16%,1%
CC(C)Oc1cccc(C(=O)NC(=S)Nc2ccccc2N2CCOCC2)c1,0%,x,x,5%
Cc1onc(-c2ccccc2Cl)c1C(=O)Nc1nnc(-c2ccc(F)cc2)s1,3%,-14%,2%,8%
OCCNCCCCOc1ccc(OCc2ccccc2)cc1,-2%,-1%,4%,-4%
COc1ccc(CCNc2oc(COc3ccccc3F)nc2C#N)cc1,-2%,18%,0%,-1%
CN(C)c1ncc2nc(-c3ccc(Cl)cc3)c(=O)n(-c3ccccc3)c2n1,x,2.8µM*,x,x
Clc1ccc(CN2CC[C@H]3C=CCc4cccc(c43)C2)cc1,1%,x,x,35µM*
CCSc1nc(-c2ccccc2)c(C#N)c(=O)[nH]1,-7%,2µM*,5%,1%
CCCCCCc1cc2cc(S(=O)(=O)c3ccc(F)cc3)c(=O)oc2cc1O,0%,-4%,-4%,28µM*
CN(C)S(=O)(=O)c1cccc(C(=O)N=C2N=C3C=CC(Cl)=CN3Cc3ccccc32)c1,-5%,x,9%,0.71µM*
O=C(c1ccc(-c2ccccc2)cc1)N1CCN(c2nc3ccccc3o2)CC1,-1%,2%,19%,2%
COc1ccccc1CNC(c1ccccc1)c1ccccc1,-6%,x,x,28µM*
COc1ccc(N2CCN(C(=O)CSc3ncn[nH]3)CC2)cc1,-5%,x,x,-2%
CC(=O)OC[C@]12CC[C@H]3[C@@](C)(CC[C@H]4C(C)(C)CCC[C@]34C)[C@@H]1C[C@H](C1=CC(=O)O[C@@H]1OC(C)=O)O2,x,x,x,40µM*
CC1(C)CCC[C@]2(C)[C@H]3CC(=O)O[C@]3(C)CC[C@@H]12,-1%,x,23%,1%
CCOC(=O)c1cc(-c2ccc([N+](=O)[O-])cc2)nc2c1c(=O)[nH]c(=O)n2Cc1ccccc1,0%,x,x,2%
CC1(C)Cc2c(sc3[nH]c(=S)n(Cc4ccco4)c(=O)c23)CO1,-1%,3.5µM*,u,5%
COc1ccc(Cl)cc1C(=O)Nc1nc2ccc(S(C)(=O)=O)cc2s1,x,13µM*,3%,2%
Cn1c(-c2ccc(C=O)s2)nc2c3ccccc3c3ccccc3c21,u,13µM*,3%,x
CCCc1nc(SCC(=O)Nc2nccs2)c2ccccc2n1,0%,x,x,-5%
CN1CCCN(C(=O)c2ccc(Cl)c(S(=O)(=O)N(C)c3ccccc3)c2)CC1,-6%,-5%[38.3 µM],5%,1%
O=C(Cn1ccc([N+](=O)[O-])n1)Nc1ccccn1,1%,x,8%,0%
CC1(C)Cc2c(c(N3CCOCC3)nc3sc(C(N)=O)c(N)c23)CO1,-1%,x,12%,22µM*
CC(C)(C)C1CCc2c(sc(NC(=O)c3ccco3)c2C(N)=O)C1 (stereo unspecified),2%,5.6µM*,2%,x
SMILES,PTAP TSG101 blk,IMPase Li cell,CBFb RUNX1 block,AT treatment
CCOC(=O)N1CCC(NC(=O)c2ccc3c(c2)sc2nc(-c4ccccc4)cn23)CC1,2%,-12%[38.3 µM],0%,20µM*
COc1ccc(CCNC(=O)Nc2ccc(F)cc2F)cc1OC,-3%,x,x,10µM*
CC1=NN(c2ccc(C)c(C)c2)C(=O)/C1=C\C=C\c1ccc([N+](=O)[O-])o1,-4%,35%,u,32µM*
CCC1CCc2c(sc(NC(=O)c3ccco3)c2C(N)=O)C1 (stereo unspecified),0%,-3%,17%,-8%
COCC(=O)Nc1ccc(-c2cn3cccnc3n2)cc1,-5%,11µM*,-8%,-11%
CCNc1ncc2nc(-c3ccc(F)cc3)c(=O)n(CCC#N)c2n1,x,10µM*,x,x
CSc1ccccc1NC(=O)CN(C)CC(=O)Nc1ccc(S(=O)(=O)N2CCCC2)cc1,-6%,x,x,0%
CC(=O)NC(=S)Nc1ccc(-c2nc3ccc(C)cc3s2)cc1,-5%,14µM*,-1%,2%
COC(=O)c1c(Cl)c2n3ccccc3c(C)c(-c3ccccc3)c-2c1C(=O)OC,-4%,10µM*,-14%,-7%
COc1ccccc1C1=NC(c2ccccc2)CN1c1ccccc1 (stereo unspecified),-1%,x,x,28µM*
CCC(=O)N(C)CCc1cc2c(c(OC)c1/C=N/Nc1ccc(C(=O)O)cc1)OCO2,-3%,x,0%,40µM*
Oc1cccc(/C=N/c2c(-c3ccco3)nc3ccccn23)c1,-15%,13µM*,7%,x
Cc1nc(N2N=C(c3ccc(Cl)cc3)CC2c2ccco2)sc1C(=O)N(C)C (stereo unspecified),0%,-2%,u,32µM*
COc1ccc2cc(CN(CC3COCCO3)S(=O)(=O)c3c(C)cc(C)cc3C)c(=O)[nH]c2c1 (stereo unspecified),x,-16%[38.3 µM],-3%,1%
COc1cc(/C=C/C(=O)OCC(=O)Nc2ccccc2Cl)cc(OC)c1OC,-3%,-29%,-7%,-4%
N#Cc1nc(COc2ccccc2F)oc1NCc1ccc(F)cc1,1%,22%[38.3 µM],-13%,32µM*
CCn1nc(C)c(/C=N/NC(=O)Cn2nnnc2N)c1C,-2%,x,2%,-11%
COC(=O)C1=CN(Cc2ccc(OC)cc2)C=C(C(=O)OC)C1c1cc(OC)c(OC)c(OC)c1,-4%,x,x,u
CCOc1ccc(S(=O)(=O)N2CCN(C(=O)c3ccc(-n4cncn4)c([N+](=O)[O-])c3)CC2)cc1,-1%,x,x,1%
NNC(=O)CN1CCCc2ccccc21,1%,2%,-2%,-23%
COC(=O)CNC(=O)CCC(=O)N1CCN(C(c2ccccc2)c2ccccc2)CC1,1%,x,x,-6%
O=C(COc1ccc(Cl)cc1)NCc1nnc(SCC(=O)Nc2ccccc2)o1,-6%,14%[38.3 µM],5%,21%
Cc1ccc(OCC(=O)NC(=S)Nc2ccc3c4c(cccc24)CC3)cc1,1%,11µM*,4%,-1%
O=C1CC(Sc2nnc(-c3ccccc3O)o2)C(=O)N1c1ccccc1 (stereo unspecified),-4%,-15%[38.3 µM],4%,1%
N#Cc1nc(-c2cccs2)oc1N1CCOCC1,-1%,11µM*,7%,-6%
SMILES,PTAP TSG101 blk,IMPase Li cell,CBFb RUNX1 block,AT treatment
Cc1ccc(-c2nc3cccnc3o2)cc1NC(=O)COc1ccc(Cl)cc1C,-4%,6.3µM*,-10%,15%
COC(=O)c1ccc(CN2[C@H](C(=O)OC)C[C@@]3(O)[C@H](O)[C@H](O)[C@H](O)C[C@@H]23)cc1,-2%,-10%,-1%,23%
COC(=O)c1ccc(C2/C(=C(/O)c3ccc(OC(C)C)cc3)C(=O)C(=O)N2c2cc(C)on2)cc1 (stereo unspecified),-6%,10µM*,3%,3%
O=c1c(C(c2ccc(Cl)cc2)c2c(O)nc3n(c2=O)CCCS3)c(O)nc2n1CCCS2,-1%,x,10%,32µM*
CC1CCc2c(sc(/N=C/c3ccco3)c2C(N)=O)C1 (stereo unspecified),-4%,x,11%,16µM*
CC12CCC=CC1C(c1ccc(F)c(/C=C/c3ccccc3)c1)N(Cc1ccccc1)C2=O (stereo unspecified),x,x,27%,x
CC12CCC(C(=O)NNc3ccc([N+](=O)[O-])cc3)(OC1=O)C2(C)C (stereo unspecified),0%,x,9%,10µM*
O=C(CSc1nc(-c2ccccc2)nc2ccccc12)Nc1nccs1,-4%,25µM*,-5%,-1%
